Reference: the supplement of paper PMC3545927
The list shows a part of the results. The true hit rate is not given.

Target: furin, P09958
Test: furin cleavage Z-score vs untreated control; higher = more cleavage, active = 3.5 or more, inactive = 1 or less, 8 variable residues between constant flanks
Summary of the method: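 Purified furin cleaved 8-mer peptides that were fused to a cDNA oligonucleotide and held on magnetic beads by their N-terminus. Each 0.01 ml reaction used a 1:10 enzyme:substrate ratio in 50 mM HEPES pH 7.5 with CaCl2 and NaCl and ran 7.5, 15 or 30 min. Released DNA was adapter-tagged by PCR and sequenced, and read counts gave abundance. The cleavage Z-score came from log counts against furin-free reactions, lowess-adjusted and scaled by median absolute deviation.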

Chain of furin, P09958 (P09958 whole entry): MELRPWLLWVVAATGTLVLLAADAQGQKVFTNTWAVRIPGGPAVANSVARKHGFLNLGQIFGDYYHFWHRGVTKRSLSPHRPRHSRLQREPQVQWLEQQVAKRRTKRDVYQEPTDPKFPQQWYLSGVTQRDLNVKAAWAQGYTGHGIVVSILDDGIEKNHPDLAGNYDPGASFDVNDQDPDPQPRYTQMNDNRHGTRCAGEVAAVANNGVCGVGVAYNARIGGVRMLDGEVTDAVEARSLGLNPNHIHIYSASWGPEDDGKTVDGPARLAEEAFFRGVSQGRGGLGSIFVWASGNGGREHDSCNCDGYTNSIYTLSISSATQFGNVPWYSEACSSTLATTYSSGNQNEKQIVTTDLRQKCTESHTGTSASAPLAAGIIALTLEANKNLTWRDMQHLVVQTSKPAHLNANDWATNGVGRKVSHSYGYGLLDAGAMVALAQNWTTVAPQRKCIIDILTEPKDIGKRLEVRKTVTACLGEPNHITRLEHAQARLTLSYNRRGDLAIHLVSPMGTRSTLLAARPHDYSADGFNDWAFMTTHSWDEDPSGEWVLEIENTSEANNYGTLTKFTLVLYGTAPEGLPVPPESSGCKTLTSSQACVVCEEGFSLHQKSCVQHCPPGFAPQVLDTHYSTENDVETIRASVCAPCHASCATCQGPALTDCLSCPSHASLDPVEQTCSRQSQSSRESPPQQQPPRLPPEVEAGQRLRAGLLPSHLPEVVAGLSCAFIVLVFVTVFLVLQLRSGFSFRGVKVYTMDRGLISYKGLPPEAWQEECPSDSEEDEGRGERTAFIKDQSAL

Sequence	furin cleavage Z-score (7.5 min)	furin cleavage Z-score (15 min)	furin cleavage Z-score (30 min)
CAYMSKAHGIAGNASASA [HC794]	-0.614 (inactive)	-0.299 (inactive)	0.089 (inactive)
CANYTIFKIRAGNASASA [HC472]	-0.135 (inactive)	0.367 (inactive)	-0.43 (inactive)
CAELPCHRPSAGNASASA [HC2325]	0.967 (inactive)	-0.4 (inactive)	0.0984 (inactive)
CAEVPCHWPSAGNASASA [HC2368]	-0.575 (inactive)	-0.478 (inactive)	0.531 (inactive)
CAVVCCQMSYAGNASASA [HC119]	-0.852 (inactive)	-0.183 (inactive)	0.623 (inactive)
CADKNQVEGEAGNASASA [HC686]	-0.934 (inactive)	-0.739 (inactive)	-1.82 (inactive)
CAAKLMPQLPAGNASASA [HC1159]	0.255 (inactive)	-0.546 (inactive)	0.241 (inactive)
CAMNSRKGRYAGNASASA [FS-1237]	1.23	0.312 (inactive)	2.34
CALVRRRRRYAGNASASA [FS-462]	11 (active)	12.3 (active)	9.67 (active)
CALTLSPYYKAGNASASA [HC575]	-0.934 (inactive)	-0.768 (inactive)	-0.313 (inactive)
CALTLRMRRYAGNASASA [FS-1032]	9.91 (active)	10.2 (active)	11.2 (active)
CAAHDGAGKRAGNASASA [HC1557]	-0.0785 (inactive)	0.342 (inactive)	0.362 (inactive)
CAVEMEECSQAGNASASA [HC1790]	0.132 (inactive)	-1.38 (inactive)	-1.19 (inactive)
CATTPCSGNWAGNASASA [HC1921]	0.659 (inactive)	0.815 (inactive)	-0.795 (inactive)
CAPVGSQLPCAGNASASA [HC1238]	0.473 (inactive)	-1.27 (inactive)	0.372 (inactive)
CAGVRATRKTAGNASASA [HC183]	0.267 (inactive)	0.577 (inactive)	0.344 (inactive)
CAIREVPCHRAGNASASA [HC2424]	-0.0693 (inactive)	1.33	2.41
CAVIQMYTNVAGNASASA [HC709]	0.334 (inactive)	-0.0874 (inactive)	-1.04 (inactive)
CARAKRPLMVAGNASASA [FS-2884]	0.123 (inactive)	1.97	-0.869 (inactive)
CARAKRRWAPAGNASASA [FS-2638]	0.9 (inactive)	1.95	0.773 (inactive)
CARAKRAFLPAGNASASA [FS-1991]	3.35	4.79 (active)	6.29 (active)
CARAKRRAIRAGNASASA [FS-2637]	10.3 (active)	11.4 (active)	9.08 (active)
CARAYRSSMRAGNASASA [FS-2894]	-1.12 (inactive)	-1.44 (inactive)	-1.22 (inactive)

Sequence	furin cleavage Z-score (7.5 min)	furin cleavage Z-score (15 min)	furin cleavage Z-score (30 min)
CARAKRTTKRAGNASASA [FS-3241]	8.36 (active)	10.4 (active)	9.38 (active)
CARAKREEKKAGNASASA [FS-2634]	3.98 (active)	2.96	4.64 (active)
CAAATLGFGAAGNASASA [HC790]	-0.962 (inactive)	1.23	1.13
CARAKRKVTRAGNASASA [FS-2636]	3.09	4.94 (active)	4.17 (active)
CARDGRKVTVAGNASASA [FS-2902]	-0.804 (inactive)	-0.377 (inactive)	-1.67 (inactive)
CARAKRRGGGAGNASASA [FS-2886]	0.374 (inactive)	-1.9 (inactive)	0.196 (inactive)
CANLLSVEEAAGNASASA [HC1411]	1.03	-1.37 (inactive)	1.04
CARKNRSFYAAGNASASA [FS-3222]	-0.489 (inactive)	0.152 (inactive)	-1.6 (inactive)
CARKNRSTASAGNASASA [FS-3159]	4.98 (active)	6.48 (active)	5.71 (active)
CARKNRSQIVAGNASASA [FS-1731]	0.382 (inactive)	1.89	1.82
CARKGRSYGSAGNASASA [FS-1902]	2.38	4.19 (active)	3.35
CARKGRSQSVAGNASASA [FS-2688]	0.447 (inactive)	1.69	2.28
CARKRRPYGSAGNASASA [FS-1960]	-0.105 (inactive)	0.526 (inactive)	-2 (inactive)
CAESVTSTWVAGNASASA [HC2177]	0.711 (inactive)	-0.0286 (inactive)	-0.582 (inactive)
CASCLWMMLLAGNASASA [HC527]	0.0621 (inactive)	-0.464 (inactive)	0.433 (inactive)
CAHYQDVLKEAGNASASA [HC1402]	-0.724 (inactive)	-0.493 (inactive)	0.655 (inactive)
CALRERPVRCAGNASASA [FS-458]	2.04	2.12	4.39 (active)
CAINRRTGRPAGNASASA [FS-34]	-0.402 (inactive)	-1.89 (inactive)	-1.13 (inactive)
CAQRQRSVRCAGNASASA [FS-481]	1.64	0.494 (inactive)	0.731 (inactive)
CAIRRRTQRCAGNASASA [FS-933]	7.07 (active)	6.92 (active)	6.54 (active)
CAQRSRQVRCAGNASASA [FS-482]	0.775 (inactive)	0.292 (inactive)	1.12
CALSRRRVRCAGNASASA [FS-1543]	10.2 (active)	7.81 (active)	8.22 (active)
CAYGAKDVRCAGNASASA [HC1422]	-0.0596 (inactive)	0.548 (inactive)	0.765 (inactive)
